The entries come from a sample that favours hits as a whole.
CHX counter: counter-screen for Shiga toxin inhibitors: cycloheximide protein synthesis inhibition. max response, %. 12% of 300,000 active. cell reporter, cycloheximide protein synthesis inhibition counterscreen; in the data active = max response mostly above about 13%, no sharp cut-off; inactive = mostly below about 14%; note: read at 38.3 µM for the half of the compounds with a filed dose; 0% is about no effect
Shiga inhibitor: inhibitors of Shiga toxin in Vero cells. AID 2315. Vero cells, Shiga toxin protein synthesis inhibition reporter. 9.2% of 290,000 active. inhibition, % at 38.7 µM; in the data active = inhibition mostly above about 28%, no sharp cut-off; inactive = mostly below about 43%; note: 0% is about no effect
NS1 inh: blocks influenza NS1 protein function; Potency, µM (highest dose often 46.1 µM), for the others: at the top dose activity, positive = more growth; 0.4% of 270,000 active; AID 2326; calls by dose curve; note: potency is the fitted concentration of half-maximal effect; actives are rising curves; nearly all actives have a fitted effect of over 50% in size
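Compounds were scored for reversing the slow growth caused by influenza A NS1 in S. cerevisiae, measured by optical density at 600 nm. Assay medium contained 2% galactose at pH 6.0; NS1-free yeast of the same strain were the positive control.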
AmpC inh no detg: AmpC beta-lactamase inhibition without detergent; P00811; Potency, µM (series often up to 57.1 µM), without a hit: at the highest dose activity change, negative = inhibition, hits mostly inhibitors; AmpC nitrocefin hydrolysis, absorbance 480 nm, 0.0001% Triton; 0.52% of 330,000 active;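 note: potency is the fitted concentration of half-maximal effect; plate controls were no compound for no effect and no enzyme for full effect; nearly all actives have a fitted effect of over 20% in size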
Target sequence (P00811 whole entry, looked up): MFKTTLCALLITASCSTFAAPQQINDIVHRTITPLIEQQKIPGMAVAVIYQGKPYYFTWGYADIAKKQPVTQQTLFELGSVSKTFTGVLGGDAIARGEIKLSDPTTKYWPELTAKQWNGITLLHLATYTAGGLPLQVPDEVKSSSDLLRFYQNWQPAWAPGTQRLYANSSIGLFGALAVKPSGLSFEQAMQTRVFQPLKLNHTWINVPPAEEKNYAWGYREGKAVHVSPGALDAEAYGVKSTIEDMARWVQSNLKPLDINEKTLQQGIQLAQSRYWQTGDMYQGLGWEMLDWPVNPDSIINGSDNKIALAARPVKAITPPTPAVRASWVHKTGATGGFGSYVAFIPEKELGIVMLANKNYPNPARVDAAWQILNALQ
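20 mM phosphate pH 7.0 + 0.01% (detergent screen) or 0.0001% Triton X-100; 5.3 nM AmpC reagent; cpd preinc 15 min RT; nitrocefin (800 uM stock) to start; A480 q20 s × 4 min; Activity was normalised to no-enzyme and no-compound control wells.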
AmpC inh detg: blocks E. coli AmpC beta-lactamase in detergent assay | P00811 | AmpC hydrolysis of nitrocefin, absorbance 480 nm, 0.01% Triton | Potency, µM (doses to about 114 µM), without a hit: top-dose activity change, negative = inhibition, usual class: inhibitors | 0.041% of 370,000 active | AID 485294;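 note: potency is the fitted concentration of half-maximal effect; 0% = no-compound wells and -100% = no-enzyme wells; nearly all actives have a fitted effect of over 25% in size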
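AmpC (5.3 nM in the dispensed reagent) in 20 mM phosphate pH 7.0 with 0.01% (detergent screen) or 0.0001% Triton X-100 was preincubated with compounds for 15 min at room temperature. Nitrocefin was then added from an 800 uM solution, and hydrolysis was followed at 480 nm.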
Active calls of the source: *; i = inactive; ? = inconclusive; . = not tested or not shown. Unless noted, calls come from the whole dose curve; as a rule, active = well fitted curve in the direction sought with a large enough effect; inconclusive = small, poorly fitted or top-dose-only effect, or another doubt; inactive = no such curve, though single readings can be large; an effect the other way counts as inactive or inconclusive.

SMILES	CHX counter	Shiga inhibitor	NS1 inh	AmpC inh no detg	AmpC inh detg
CCCCC(=O)Oc1ccc2oc(-c3ccc(OC)cc3)cc(=O)c2c1	.	.	.	.	6%
Cc1cccc(NC(=O)/C(C#N)=C/c2cn(CC(=O)NCc3ccco3)c3ccccc23)c1	-6	-11	4%	14µM*	-8%
CCCCOC(=O)Nc1nnc(C(C)C)s1	37*	119*	.	-14%	-14%
O=C(CSc1n[nH]c(=O)n1Cc1ccco1)c1ccc2c(c1)OCCO2	40*	88*	4%	-19%	3%
CCOc1cccc(C(=O)NCc2ccccc2)c1	7	13	-2%	-7%	-2%
O=C(COc1ccccc1Cl)Nc1ccc2c(c1)OCO2	42*	71*	-46%	-33%	-13%
Cc1c(NC(=O)C2CCN(S(=O)(=O)c3ccc(Cl)cc3)CC2)c(=O)n(-c2ccccc2)n1C	7	-28	-4%	-8%	0%
Cc1nn(-c2ccc(F)cc2)c(Cl)c1/C=N/NC(=O)c1ccc(O)cc1	20*	61*	.	-58%	-2%
CC/C(=N\N1CCCCCC1)c1c(O)n(-c2ccc(C)cc2)c(=O)[nH]c1=O	18*	-5	2%	-8%	-3%
O=C(Nc1ccc2c(c1)OCCO2)c1cccc(Cl)c1	44*	.	-101%	-30%	-13%
COc1ccc(NC(=O)Nc2ccc(C(C)C)cc2)cc1	19*	58*	-21%	-29%	-9%
CC(C)(C)c1ccc(-c2noc(CNC(=O)c3ccco3)n2)cc1	32*	37	-10%	0%	4%
COc1ccc(N=C2NN=C(c3ccc4c(c3)OCCO4)CS2)cc1	21*	6	14%	-40%	-14%
O=Cc1cnc(N2CCCCC2)s1	10	-6	6%	-15%	2%
CCOc1ccccc1N(CC(=O)Nc1cccnc1)S(=O)(=O)c1ccc(C)cc1	50*	160*	-3%	40%	7%
O=Cc1ccc(-c2cccc(C(=O)O)c2)o1	13	25	.	27%	1%
CCC(Sc1nncn2c1cc1oc(C)cc12)C(=O)Nc1ccc(F)cc1 (stereo unspecified)	.	.	.	.	-10%
Cc1ccccc1OCC(=O)Nc1ccc(Cc2ccncc2)cc1	11	18	-30%	2%	-4%
COCCCNC(=O)C[C@H]1C[C@H](C(=O)N(C(C)C)C(C)C)[C@@]2(C)c3[nH]c4cc(-c5ccco5)ccc4c3CCN2C1=O	.	.	.	244%	.
OCC[C@@H]1C[C@H](O)[C@@H](O)[C@]2(Cc3ccccc3CO2)O1	1	-8	-3%	-16%	-14%
CC(C)(C)C(=O)/C=C(\N)c1ccncc1	-1	-6	-4%	-10%	-16%
Cc1nc(-c2noc(-c3ccccc3Cl)n2)c(C(F)(F)F)o1	61*	47*	-3%	-3%	5%
Cc1cc(NC(=O)CSc2nc(-c3cccc(F)c3)nc3c2c(=O)n(C)c(=O)n3C)no1	.	.	.	.	-1%
COCCNC(=S)NC(=O)c1ccc(C(C)(C)C)cc1	59*	96*	.	-12%	-1%
CCN1CCn2c3c(c4cc(C)ccc42)CCCC31 (stereo unspecified)	25*	40	-2%	1%	-2%
SMILES	CHX counter	Shiga inhibitor	NS1 inh	AmpC inh no detg	AmpC inh detg
Cc1c(Cl)cccc1NC(=O)C(=O)NCCc1csc(-c2ccc(C(F)(F)F)cc2)n1	.	.	.	.	1%
Cc1ccc(C(=O)Nc2ccc(Cl)cn2)cc1S(=O)(=O)N1CCOCC1	35*	61*	-18%	6%	-5%
CCOc1ccc(C(=O)NC(=S)Nc2ccccn2)cc1[N+](=O)[O-]	15*	31	5%	-29%	-7%
COc1ccc(C(=O)Nc2cc(C(=O)NCCc3ccccc3)ccc2Cl)cc1	29*	35	-10%	-31%	-1%
COc1ccc(N2C(=O)[C@@H]3[C@H](C2=O)[C@H](C(=O)c2ccc(OC(C)=O)cc2)N2N=CC=C[C@@H]32)cc1	14*	38*	?	156%	-11%
O=C(O)c1ccc(-c2ccc(-c3ccccc3)cc2)o1	2	i	.	.	.
S=C(NCc1ccncc1)Nc1ccc(Br)cc1Cl	12	-8	-5%	2%	-5%
COc1ccc(-c2cn3nc(SCC(=O)Nc4cccc(C)c4C)ccc3n2)cc1	.	.	.	.	13%
Clc1ccc(-c2csc(N/N=C/c3ccco3)n2)cc1	38*	79*	17%	-57%	-6%
